# Test results from PubChem BioAssay AID651871 (Sanford-Burnham Center for Chemical Genomics, 2012).
# “And” between values parts separate entries of the source, which are not always exact repeats. Identical values can stand only once.
# Test system: HL-1
# Test: cardiomyocyte survival under oxidative or metabolic stress – cell-based, panel, H9c2 and HL-1, ATP luminescence, set 2, SAR follow-up (AID 651871);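 also: cells exposed to stressor for 2 h before ATP readout; reference of the scale not given here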
# Details: H9c2/HL-1 cardiomyocytes, 2-deoxyglucose stress, with 2-deoxyglucose; run 1, at 79 µM (top of the series)
row,SMILES,activity (protection/inhibition)
1,COc1ccc2nc(-c3cc(OC)c(OC)c(OC)c3)cc(C(=O)NCC(=O)Nc3ccc(C(C)=O)cc3)c2c1,115%
2,CCOC(=O)c1cccc(NC(=O)CNC(=O)c2cc(-c3cc(OC)c(OC)c(OC)c3)nc3ccccc23)c1,101%
3,COc1ccc2c(c1OC)C(=O)N1c3ccccc3C(=O)N(Cc3cccc(Cl)c3Cl)C21 (stereo not drawn),41.2% and 40.9% and -9.68%
